# PubChem BioAssay (NCATS)
# Inconclusive results are not listed. Where a call stands in place of a potency, no number is given. The source made the active and inactive calls. Unless noted, the call rests on the fitted dose curve; in most records, active means well fitted curve in the direction sought with a large enough effect; inconclusive means small, poorly fitted or top-dose-only effect, or another doubt; inactive means no such curve, though single readings can be large; an effect the other way counts as inactive or inconclusive.
# Tests used:
# [1] = Inducers of the Endoplasmic Reticulum Stress Response (ERSR) in human glioma: Validation (AID 504836)
# Outline: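 ERSR induction read as luciferase luminescence (Bright-Glo, 10 min at room temperature) in stably transfected human U87-MG glioma cells exposed to compounds for 16 h, using GRP78 as sensor.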
# [2] = S16 Schwann cell PMP22 intronic element firefly luciferase assay (AID 624032); further: nearly all actives have a fitted effect of over 30% in size; further: potency means the concentration at half of the fitted maximal effect
# Outline: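 Luciferase reporter of PMP22 intronic-element expression in stably transfected S16 rat Schwann cells, read by ONE-Glo luminescence after 24 h compound exposure at 37 C. Activity scaled between DMSO (0%) and positive-control PTC124; concentration-effect curves quality-classified.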
# 7G8 = assay: qHTS profiling for inhibitors of Plasmodium falciparum proliferation (AID 504749); further: nearly all actives have a fitted effect of over 60% in size; further: potency means the concentration at half of the fitted maximal effect; settings: P. falciparum in erythrocytes, SYBR Green DNA, 72 h; series mostly up to 28.7 µM
# Outline: (§1)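 Infected RBCs, 0.3% parasitemia/2.5% Hct final; cpd 72 h, 37 C, 5% CO2; lysis buffer with saponin/triton/SYBR Green I, o/n RT dark; FI 485/535; norm. to artemisinin (0.29 uM) and DMSO.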
# DIV17 = assay: as above; settings: P. falciparum in erythrocytes, SYBR Green DNA, 72 h; series mostly up to 28.7 µM
# Outline: as §1
# TAB109 = assay: as above; settings: P. falciparum in erythrocytes, SYBR Green DNA, 72 h; series mostly up to 28.7 µM
# Outline: as §1
# [3] = target: Cytochrome P450 3A4 (Homo sapiens) (UniProt P08684); assay: qHTS Assay for Inhibitors and Substrates of Cytochrome P450 3A4 (AID 884); further: nearly all actives have a fitted effect of over 50% in size; further: potency means the concentration at half of the fitted maximal effect
# Chain of Cytochrome P450 3A4 (Homo sapiens) (P08684 whole entry, looked up): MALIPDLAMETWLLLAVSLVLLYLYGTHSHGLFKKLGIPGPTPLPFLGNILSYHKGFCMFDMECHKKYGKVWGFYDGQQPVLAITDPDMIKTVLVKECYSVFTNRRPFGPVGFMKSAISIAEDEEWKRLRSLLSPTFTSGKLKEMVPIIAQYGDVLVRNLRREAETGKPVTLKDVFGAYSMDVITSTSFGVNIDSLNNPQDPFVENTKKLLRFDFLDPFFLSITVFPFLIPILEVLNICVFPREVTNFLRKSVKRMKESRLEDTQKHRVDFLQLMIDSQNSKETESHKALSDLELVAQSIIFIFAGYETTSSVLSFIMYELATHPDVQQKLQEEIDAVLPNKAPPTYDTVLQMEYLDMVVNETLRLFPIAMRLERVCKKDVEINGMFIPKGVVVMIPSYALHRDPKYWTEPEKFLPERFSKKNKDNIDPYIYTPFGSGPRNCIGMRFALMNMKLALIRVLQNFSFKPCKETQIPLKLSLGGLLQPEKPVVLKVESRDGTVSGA
# Outline: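 20 nM human CYP3A4 with 25 uM Luciferin-PPXE (at KM) in 200 mM KPO4, preincubated 10 min with compound; NADPH regeneration started a 60 min RT reaction. Luciferin detected by luminescence, normalized to 57 uM ketoconazole as full inhibition.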
# [4] = Confirmation and Secondary Assay for Modulators of Hemoglobin Beta Chain Splicing at IVS2 654 locus (AID 910);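 further: HeLa cells stably carrying EGFP split by mutant beta-globin IVS2-654 intron; per-well total GFP intensity by laser scanning cytometry after 2-day treatment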
# Outline: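 Readout: per-well total peak green fluorescence (488 nm ex, 500–520 nm em) from objects 5–250 µm, reflecting correct splicing of an EGFP-654 reporter. Compounds were applied for 2 days at 37 °C to overnight-plated HeLa EGFP-654 cells; controls were DMSO and 500 nM IVS2-654 PNA.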
# [5] = target: Peroxisome proliferator-activated receptor delta (Homo sapiens) (UniProt Q03181); assay: qHTS assay for small molecule agonists of peroxisome proliferator-activated receptor delta signaling (AID 588534; calls by dose curve)
# Chain of Peroxisome proliferator-activated receptor delta (Homo sapiens) (Q03181 whole entry, looked up): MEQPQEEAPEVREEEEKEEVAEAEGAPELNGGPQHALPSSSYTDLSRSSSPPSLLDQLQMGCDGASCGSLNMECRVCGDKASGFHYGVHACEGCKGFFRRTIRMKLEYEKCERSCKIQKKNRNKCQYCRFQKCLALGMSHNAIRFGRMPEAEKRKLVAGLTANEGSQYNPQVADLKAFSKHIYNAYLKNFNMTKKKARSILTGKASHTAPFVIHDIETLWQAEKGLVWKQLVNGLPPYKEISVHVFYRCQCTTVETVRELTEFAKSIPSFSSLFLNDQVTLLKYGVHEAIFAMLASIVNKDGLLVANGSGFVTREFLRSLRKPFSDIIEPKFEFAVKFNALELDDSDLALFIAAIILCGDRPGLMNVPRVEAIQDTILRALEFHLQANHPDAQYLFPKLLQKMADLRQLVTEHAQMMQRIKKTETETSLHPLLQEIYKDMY
# Outline: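 Cells carrying a PPAR-delta beta-lactamase reporter were treated with compounds for 18 h at 37 °C in agonist mode. CCF4 fluorescence was read after 2 h; EC50 and efficacy from Hill fits.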
# [6] = target: Vitamin D3 receptor (Homo sapiens) (UniProt P11473); assay: qHTS assay for small molecule antagonists of vitamin D receptor signaling (AID 588541; calls by dose curve;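 further: receptor activated by calcitriol during compound treatment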)
# Chain of Vitamin D3 receptor (Homo sapiens) (P11473 whole entry, looked up): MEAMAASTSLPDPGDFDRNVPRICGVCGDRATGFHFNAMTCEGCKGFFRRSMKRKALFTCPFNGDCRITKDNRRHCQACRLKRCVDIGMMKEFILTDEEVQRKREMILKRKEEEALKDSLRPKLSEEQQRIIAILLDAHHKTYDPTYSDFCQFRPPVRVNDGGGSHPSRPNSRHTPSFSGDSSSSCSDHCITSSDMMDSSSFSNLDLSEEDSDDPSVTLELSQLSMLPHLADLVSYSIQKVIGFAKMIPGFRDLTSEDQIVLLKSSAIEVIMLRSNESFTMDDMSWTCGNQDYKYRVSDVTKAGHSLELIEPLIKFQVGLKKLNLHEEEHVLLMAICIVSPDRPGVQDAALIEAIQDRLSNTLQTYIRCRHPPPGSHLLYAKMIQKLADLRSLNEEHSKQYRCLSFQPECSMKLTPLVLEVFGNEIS
# Outline: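 Antagonist-mode beta-lactamase reporter assay: HEK293T VDR-UAS-bla cells were exposed to titrated compound alongside 1-alpha,25-dihydroxyvitamin D3 at 3 nM final for 16 h. Values were normalized to the 50 nM agonist control and DMSO basal, with IC50 and efficacy from Hill equation fits.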
# [7] = target: Vitamin D3 receptor (Homo sapiens) (UniProt P11473); assay: qHTS assay for small molecule agonists of vitamin D receptor signaling (AID 588543; calls by dose curve)
# Outline: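 β-lactamase reporter, VDR-UAS-bla HEK293T, agonist mode. Cells plated 5 h at 37 °C, compound titration 16 h at 37 °C, CCF4 dye 2 h RT, ratio 460/530 nm. Hill fit → EC50, efficacy vs 50 nM 1α,25-(OH)2D3.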
# [8] = target: Thyroid hormone receptor beta (Homo sapiens) (UniProt P10828); assay: qHTS assay for small molecule agonists of thyroid hormone receptor beta signaling (AID 588545; calls by dose curve)
# Chain of Thyroid hormone receptor beta (Homo sapiens) (P10828 whole entry, looked up): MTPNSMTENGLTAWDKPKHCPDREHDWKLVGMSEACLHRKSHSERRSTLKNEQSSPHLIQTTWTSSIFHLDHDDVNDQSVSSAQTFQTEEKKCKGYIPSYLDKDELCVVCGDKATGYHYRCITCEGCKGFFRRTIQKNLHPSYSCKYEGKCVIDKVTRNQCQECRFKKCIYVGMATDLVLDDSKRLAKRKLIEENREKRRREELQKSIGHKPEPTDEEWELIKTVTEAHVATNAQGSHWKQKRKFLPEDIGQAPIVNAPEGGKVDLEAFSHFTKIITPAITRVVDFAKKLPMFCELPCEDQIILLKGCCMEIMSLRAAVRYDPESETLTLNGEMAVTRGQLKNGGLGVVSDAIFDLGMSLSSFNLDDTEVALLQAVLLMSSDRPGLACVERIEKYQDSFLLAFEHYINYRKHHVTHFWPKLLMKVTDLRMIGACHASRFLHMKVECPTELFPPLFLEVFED
# Outline: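 Beta-lactamase reporter activity under TR response element control is measured in HEK 293 cells after 18 hrs compound exposure. Signal is ratiometric CCF4 fluorescence, 460/530 nm.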
# [9] = qHTS assay for small molecule antagonists of retinoid X receptor alpha signaling (AID 588546; active means well fitted inhibition curve with a large enough effect in the signal ratio, with a control signal flat, not every such curve was filed as active; the % refers to the signal ratio;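 further: cells stimulated with 9-cis-retinoic acid as agonist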); settings: HEK293T RXRa-UAS-bla, beta-lactamase ratio, antagonist mode; measured here: W530 green channel, cytotoxicity proxy
# Outline: (§2)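 Beta-lactamase reporter inhibition, read as CCF4 fluorescence ratio (ex 405, em 460/530 nm) after 2 h at RT. HEK293T UAS-bla cells, 2500/well, were stimulated with 9-cis-RA at 500 or 100 nM final alongside test compound for 18 h at 37 C.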
# [10] = target: Retinoic acid receptor RXR-alpha (Homo sapiens) (UniProt P19793); assay: as above; settings: HEK293T RXRa-UAS-bla, beta-lactamase ratio, antagonist mode
# Chain of Retinoic acid receptor RXR-alpha (Homo sapiens) (P19793 whole entry, looked up): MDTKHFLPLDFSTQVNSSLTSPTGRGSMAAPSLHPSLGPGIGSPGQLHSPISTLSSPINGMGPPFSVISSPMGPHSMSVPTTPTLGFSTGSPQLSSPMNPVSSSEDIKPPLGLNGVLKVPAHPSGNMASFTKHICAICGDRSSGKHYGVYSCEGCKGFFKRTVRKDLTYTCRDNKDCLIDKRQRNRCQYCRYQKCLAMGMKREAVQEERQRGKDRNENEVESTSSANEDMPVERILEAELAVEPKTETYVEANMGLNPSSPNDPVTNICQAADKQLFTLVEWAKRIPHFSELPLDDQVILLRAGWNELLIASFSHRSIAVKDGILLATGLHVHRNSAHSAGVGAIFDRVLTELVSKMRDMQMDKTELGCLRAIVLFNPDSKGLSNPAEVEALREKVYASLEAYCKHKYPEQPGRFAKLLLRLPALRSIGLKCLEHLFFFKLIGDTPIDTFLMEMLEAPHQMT
# Outline: as §2
# PC26 = assay: qHTS profiling for inhibitors of Plasmodium falciparum proliferation (AID 504749); further: nearly all actives have a fitted effect of over 60% in size; further: potency means the concentration at half of the fitted maximal effect; settings: P. falciparum in erythrocytes, SYBR Green DNA, 72 h; series mostly up to 28.7 µM
# Outline: as §1
# [11] = target: Cytochrome P450 3A4 (Homo sapiens) (UniProt P08684); assay: qHTS Assay for Activators of Cytochrome P450 3A4 (AID 885); further: nearly all actives have a fitted effect of over 65% in size
# Outline: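 Human CYP3A4 (20 nM) with Luciferin-PPXE at 25 uM (its KM) in 200 mM KPO4; 10 min compound preincubation, then NADPH regeneration and 60 min reaction at RT. Luciferin read by luminescence; normalized to 57 uM ketoconazole full inhibition.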
# [12] = Confirmation and Secondary Assay for Modulators of Hemoglobin Beta Chain Splicing at IVS2 705 locus (AID 930);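 further: HeLa cells stably expressing the EGFP-705 splicing reporter; GFP fluorescence per well restored by corrected splicing of the IVS2-705 intron in EGFP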
# Outline: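 Secondary splice-site specificity test uses HeLa expressing CMV-driven EGFP interrupted by IVS2-705; cells were treated 2 days at 37C with 500 nM antisense PNA as positive control.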
# [13] = target: Peroxisome proliferator-activated receptor alpha (Homo sapiens) (UniProt Q07869); assay: qHTS assay for small molecule agonists of the peroxisome proliferator-activated receptor alpha (PPARalpha) signaling pathway (AID 651778); settings: PathHunter PPARalpha complementation, chemiluminescence, 6 h; max response: stronger effect = higher value
# Chain of Peroxisome proliferator-activated receptor alpha (Homo sapiens) (Q07869 whole entry, looked up): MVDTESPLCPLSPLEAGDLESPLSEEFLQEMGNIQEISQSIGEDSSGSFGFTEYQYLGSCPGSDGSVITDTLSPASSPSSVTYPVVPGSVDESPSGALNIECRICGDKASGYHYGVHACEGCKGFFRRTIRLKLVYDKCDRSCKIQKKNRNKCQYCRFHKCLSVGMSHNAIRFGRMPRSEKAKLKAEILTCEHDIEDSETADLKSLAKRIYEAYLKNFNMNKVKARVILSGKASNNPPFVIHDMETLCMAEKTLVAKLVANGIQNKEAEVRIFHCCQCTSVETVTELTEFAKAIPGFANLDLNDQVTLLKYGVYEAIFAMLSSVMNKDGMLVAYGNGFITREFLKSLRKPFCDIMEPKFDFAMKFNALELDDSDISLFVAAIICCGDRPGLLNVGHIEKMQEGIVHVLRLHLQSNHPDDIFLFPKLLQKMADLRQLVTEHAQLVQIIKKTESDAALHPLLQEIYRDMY
# Outline: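 Chemiluminescence from complemented enzyme reported PPARalpha activation in cells after 6 hr of compound treatment at 37 C. The detection reagent was incubated for 60 min at room temperature, and compounds were scored as agonists.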
# [14] = qHTS assay for small molecule agonists of the antioxidant response element (ARE) signaling pathway measured by Nrf2-dependant transcriptional activity - cell viability counter screen (AID 720653; active means well fitted curve in the direction sought with a large enough effect in the repeat runs; an effect the other way counts as inactive or inconclusive); settings: ARE-bla HepG2 viability, CellTiter-Glo ATP luminescence, 16 h; max response: stronger effect = lower value
# Outline: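 Cytotoxicity counter screen: intracellular ATP quantified by CellTiter-Glo luminescence in the same ARE-bla HepG2 plates, after 16 h compound exposure and a 2 h beta-lactamase substrate step.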
# [15] = qHTS assay for cell viability of HEK293 cells (AID 743288); settings: ATP luminescence (CellTiter-Glo), 18 h; max response: stronger effect = lower value; further: nearly all actives have a fitted effect of over 50% in size
# Outline: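 Environmental chemicals tested in qHTS format against parental HEK293 cells; 18 h treatment, 37 C; read-out ATP luminescence (CellTiter-Glo), 30 min RT development.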
structure (smiles),measurement,setting,value
Cc1ccccc1/C=C/C1=NCCN1,outcome,[1],inactive
COC(C(=O)C(O)C(C)O)C1Cc2cc3cc(OC4CC(OC5CC(O)C(OC)C(C)O5)C(OC(C)=O)C(C)O4)c(C)c(O)c3c(O)c2C(=O)C1OC1CC(OC2CC(OC3CC(C)(O)C(OC(C)=O)C(C)O3)C(O)C(C)O2)C(O)C(C)O1 (centres undefined),Potency,[2],inactive
same,Potency,7G8,0.112 µM (active)
same,Potency,DIV17,2.69 µM (active)
same,Potency,TAB109,794 nM (active)
CC1CC[C@@]2(NC1)OC1CC3C4CC[C@@H]5CC(O)CC[C@@]5(C)C4CC[C@]3(C)C1C2C (some centres undefined),Potency,[3],inactive
same,Potency,[4],inactive
same,Potency,[2],inactive
same,Potency,7G8,12.6 µM (active)
same,Potency,TAB109,inactive
C#CCN1CC(=O)N(COC(=O)[C@@H]2[C@@H](C=C(C)C)C2(C)C)C1=O,outcome,[5],inactive
same,Potency,[6],inactive
same,outcome,[7],inactive
same,Potency,[8],inactive
same,max response,[9],-1.89%
same,max response,[10],-19.9% (inactive)
same,Potency,7G8,inactive
same,Potency,DIV17,inactive
same,Potency,PC26,inactive
same,Potency,TAB109,inactive
CCCCCCC(=O)O[C@H]1CC[C@H]2[C@@H]3CCC4CC(=O)C=C(C)[C@]4(C)[C@H]3CC[C@]12C (some centres undefined),Potency,[2],11.4 µM (active)
same,Potency,7G8,8.91 µM (active)
same,Potency,PC26,inactive
same,Potency,TAB109,inactive
CC[C@@H](CO)Nc1nc(NCc2ccccc2)c2ncn(C(C)C)c2n1,Potency,[11],inactive
same,outcome,[1],inactive
CCN(CC)C(=O)N[C@@H]1C=C2c3cccc4[nH]cc(c34)C[C@H]2N(C)C1,Potency,[2],inactive
same,Potency,7G8,8.91 µM (active)
same,Potency,DIV17,10.7 µM (active)
same,Potency,PC26,12 µM (active)
O=[N+]([O-])OC1CO[C@H]2C(O[N+](=O)[O-])COC12 (some centres undefined),Potency,[3],inactive
same,Potency,[4],inactive
same,Potency,[2],inactive
same,Potency,7G8,inactive
same,Potency,DIV17,inactive
same,Potency,PC26,inactive
same,Potency,TAB109,inactive
CCC/C=C/C=C/C(=O)OC1/C(=C/C(=O)OC)CC2CC(C(C)O)OC(=O)CC(O)CC3CC(OC(C)=O)C(C)(C)C(O)(CC4C/C(=C/C(=O)OC)CC(/C=C\C(C)(C)C1(O)O2)O4)O3 (centres undefined),Potency,[2],inactive
same,Potency,7G8,0.708 µM (active)
same,Potency,DIV17,0.953 µM (active)
same,Potency,PC26,0.953 µM (active)
same,Potency,TAB109,2510 nM (active)
CN(C)[C@@H](Cc1ccccc1)c1ccccc1,Potency,[2],inactive
same,Potency,PC26,inactive
same,Potency,TAB109,inactive
CC(C)CCC(=O)OC1CCC2C3CCC4=CC(=O)CC[C@]4(C)C3CC[C@]12C (some centres undefined),Potency,7G8,10 µM (active)
same,Potency,DIV17,inactive
CN(C)C1C(=O)C(C(N)=O)C(=O)C2(O)C(=O)C3C(=O)c4c(O)cccc4C(C)(O)C3C(O)C12 (centres undefined),Potency,[2],inactive
same,Potency,PC26,inactive
Cc1cc2c(cc1Cl)N(C(=O)Nc1ccc(Oc3cccnc3C)nc1)CC2,outcome,[1],inactive
O=C(NC(=O)c1c(F)cccc1F)Nc1ccc(Cl)cc1,Potency,[3],inactive
same,Potency,[4],inactive
same,outcome,[12],inactive
same,outcome,[5],inactive
same,Potency,[6],inactive
same,outcome,[7],inactive
same,Potency,[8],inactive
same,max response,[9],-10.4%
same,max response,[10],-3.02% (inactive)
same,max response,[13],-1.48% (inactive)
same,max response,[14],-7.3% (inactive)
same,max response,[15],-0.376% (inactive)
c1cnc2c(c1)ccc1cccnc12,outcome,[5],inactive
CC(=O)Oc1c2c(c(CC=C(C)C)c3c1C(=O)C1=CC4CC5C(C)(C)OC(C/C=C(\C)C(=O)O)(C4=O)[C@]15O3)OC(C)(CCC=C(C)C)C=C2 (some centres undefined),Potency,[3],12.6 µM (active)
same,Potency,[4],inactive
NC1C[C@H]1c1ccccc1 (some centres undefined),Potency,[3],inactive
same,Potency,[4],inactive
same,outcome,[12],inactive
CNNC,Potency,[11],inactive
same,Potency,[4],inactive
C[C@@]12C=CC(=O)C=C1CCC1C2CC[C@]2(C)C(=O)CCC12 (some centres undefined),Potency,[3],inactive
same,Potency,[4],inactive
C[C@H]1O[C@H](O[C@H]2[C@H](O)[C@@H](O)[C@@H](O)[C@H](O)[C@@H]2O)[C@@H](N)C[C@@H]1NC(=N)C(=O)O,Potency,[3],inactive
same,Potency,[4],inactive
CC(C)=O,outcome,[5],inactive
OCC(O)Cc1ccc2c(c1)OCO2 (centres undefined),Potency,[11],inactive
same,Potency,[4],inactive
C=CCO[C@@H](Cn1ccnc1)c1ccc(Cl)cc1Cl,Potency,[11],inactive
CC1=CC(=O)c2c(O)cccc2C1=O,Potency,[3],inactive
same,Potency,[4],inactive
CCCCN(CC)c1c([N+](=O)[O-])cc(C(F)(F)F)cc1[N+](=O)[O-],Potency,[11],inactive
same,Potency,[4],inactive
same,Potency,[6],inactive
same,Potency,[8],inactive
same,max response,[9],-9.26%
same,max response,[10],-14% (inactive)
same,max response,[13],-2.71% (inactive)
same,max response,[14],-14.4% (inactive)
same,max response,[15],-10.2% (inactive)
